# From PubChem BioAssay (NCI)
# About 83,000 compounds went through this panel and 20% of them were active in at least one assay; those are over-represented in the sample as a whole.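 Treatment: one concentration, 48 hours, 96-well format. Scoring: percent growth, with anything below 10 considered active.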 A number with no mark means an inactive call.
# System: MDA-MB-468 breast
# Assay: NCI-60 one-dose screen, 48 h (100 = growth as untreated, 0 = no growth, -100 = all killed)
# Conditions: 10 µM unless noted
row,Compound,growth
1,CC1=NCC2NC(=O)NC(C)=C12 (stereo not drawn),92.3%
2,O=C(NCCCNc1cc(-c2cn(-c3ccccc3)nc2-c2cccc(O)c2)ccn1)Nc1cccc(C(F)(F)F)c1,11.2%
3,CCCCNC(=O)c1ccc(OCC)cc1,117%
